# Laboratory results: PubChem BioAssay AID1240 (Sanford-Burnham Center for Chemical Genomics, 2008)
# About 800 (1.6%) of roughly 50,000 compounds showed an effect of 50% or more. The list comes from a sample in which strong results are over-represented; it also holds similar structures and randomly drawn compounds.
# Biological target: Bcl-2-like protein 10 (Homo sapiens) (UniProt Q9HD36)
# Assay: Phenotype converters, Bcl-B/TR3 peptide binding displacement, primary biochemical FP (AID 1240);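 further: 0% = Bcl-B with tracer peptide and DMSO and 100% = tracer peptide lacking Bcl-B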
# Conditions: GST-Bcl-B / FITC-TR3 peptide fluorescence polarization; stronger effect = higher value; compound at 3.75 mg/L
# Sequence of Bcl-2-like protein 10 (Homo sapiens) (Q9HD36 whole entry, looked up): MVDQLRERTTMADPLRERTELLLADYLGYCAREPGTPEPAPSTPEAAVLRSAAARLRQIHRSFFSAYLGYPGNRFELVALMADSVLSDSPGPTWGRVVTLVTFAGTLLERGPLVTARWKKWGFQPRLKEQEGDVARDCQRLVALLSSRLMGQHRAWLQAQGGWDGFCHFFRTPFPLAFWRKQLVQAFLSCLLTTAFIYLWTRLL
row,SMILES,displacement [%]
1,CC(=O)Oc1ccc(-c2cccc(C(=O)NC(CO)C(O)c3ccc([N+](=O)[O-])cc3)c2)cc1 (stereo unspecified),10.4
2,CC(C)(C)C1CCc2c(sc(NC(=O)c3ccccc3)c2C(N)=O)C1 (stereo unspecified),37
3,COC(=O)C(Cc1ccccc1)NC(=O)CCN1C(=O)c2cccc3cccc(c23)C1=O (stereo unspecified),15
4,CN1C(=O)/C(=C\c2ccccc2OCCOc2ccc(Br)cc2)SC1=S,2.3
5,O=C1/C(=C/c2ccco2)SC(=S)N1c1ccc(F)cc1,7.9
6,O=c1[nH]c2ccc(Nc3nc4ccccc4nc3NS(=O)(=O)c3ccc(Cl)cc3)cc2[nH]1,102
7,CC(=O)Oc1ccccc1/C=C1\C=C(c2ccc(C)cc2)OC1=O,-0.2
8,O=C(Nc1sc2c(c1C(=O)Nc1ccccn1)CCCCC2)c1ccccc1F,-3
9,COc1ccc(NC(=O)CSc2nc3ccc(N4C(=O)c5ccccc5C4=O)cc3s2)cc1,1.7
10,Cc1cc(C)cc(N=CC2=C(O)CC(c3ccccc3)CC2=O)c1 (stereo unspecified),84.1
11,Cc1ccc([N+](=O)[O-])cc1-c1ccc(/C=C2/C(=O)NC(=O)N(C)C2=O)o1,-8
12,CCOC(=O)C1=C(C)N=c2s/c(=C\c3ccco3)c(=O)n2C1c1ccccc1OC (stereo unspecified),74.3
13,CC(C)c1ccc(/C=C2/SC(=O)N(c3ccccc3)C2=O)cc1,1.4
14,O=C(COc1ccc([N+](=O)[O-])cc1)Nc1ccc2nn(-c3ccc(F)cc3)nc2c1,9
15,O=C1CC(c2ccccc2)CC(O)=C1C=Nc1ccc(F)cc1 (stereo unspecified),-1.2
16,CC(C)(C)OC(=O)COc1ccc2cc(-c3nc4ccccc4s3)c(=O)oc2c1,92
17,Cn1c(=O)c(N)c2c3c(c(Br)ccc31)C(=O)c1ccccc1-2,159
18,COc1ccccc1N1C(=O)NC(=O)/C(=C/c2c(OC)ccc3ccccc23)C1=O,1.1
19,Cc1ccc(Nc2ccc([N+](=O)[O-])ccc2=O)cc1,136
20,CCOC(=O)C1=C(C)NC(=O)CC1c1ccccc1I (stereo unspecified),-10.7
21,O=C1NC(=S)N/C1=C/c1ccc(N2CCOCC2)cc1,94.5
22,N#C/C(=C(/O)CO/N=C/c1ccccc1Cl)c1nc2ccccc2[nH]1,53.6

row,SMILES,displacement [%]
1,COc1cc(OC)cc(C(=O)O/N=C(\c2ccncc2)c2ccc([N+](=O)[O-])cc2)c1,10.5
2,O=C(CCN1C(=O)/C(=C\c2cccs2)SC1=S)Nc1nccs1,120
3,CCCCOc1ccc(/C=C2\SC(=S)N(C(C)C(=O)O)C2=O)cc1OC (stereo unspecified),3.8
4,CCOC(=O)c1ccc(-c2ccc(/C=C3/SC(N)=NC3=O)o2)cc1,-27.3
5,COC(C)(C)c1cc(-c2cccc3ccccc23)nc(N)n1,0
6,Cc1c(Cl)cccc1N1C(=O)c2ccccc2C1=O,7.1
7,O=[N+]([O-])c1cccc(S(=O)(=O)NCc2ccccc2)c1,-3.3
8,CCCCc1ccc(-c2csc(/C(C#N)=C/c3ccc(OC)c(OC)c3)n2)cc1,4.8
9,CC(=O)Nc1ccc(Nc2nc3ccccc3nc2Nc2ccc(NC(C)=O)cc2)cc1,-13.4
10,CC1(C)NN(c2ccccc2)C(=S)N1c1ccccc1,9.6
11,O=C1N/C(=N\N=C\c2ccccc2O)SC1Cc1ccc(Cl)cc1 (stereo unspecified),8.7
12,CCOc1ccc(/C=C2\C(=O)NC(C)=C2C(=O)OC)cc1,10.8
13,O=C(Cn1c(-c2ccccc2)c[n+]2ccsc12)c1ccc([N+](=O)[O-])cc1,13.8
14,COc1cc(/C=C2/C(=O)NC(=O)N(c3ccccc3C)C2=O)ccc1OCCOc1ccccc1,69.3
15,O=C(Cn1cc(/C=C2/C(=O)NC(=S)N(c3ccccc3)C2=O)c2ccccc21)Nc1ccccc1,143
16,COc1ccc(C(=O)NNC2=Nc3cccc4cccc2c34)cc1,-17.1
17,Cc1cc(/C=C2\C(=O)NC(=S)N(c3ccc(Br)cc3)C2=O)c(C)n1C,-2.4
18,COC(C(=O)N1CCCCCC1)(c1ccccc1)c1ccccc1,16.8
19,Cc1ccc(C)c(N2C(=O)C3C4C=CC(C4=C4CCCC4)C3C2=O)c1 (stereo unspecified),3.8
20,COc1ccc(/C=C(/C#N)C(=O)Nc2cccc(Br)c2)c(OC)c1,-8.7
21,Cc1ccc(NC2C=CS(=O)(=O)C2)cc1C (stereo unspecified),6.7
22,CNc1c(Cl)c(Cl)c(Cl)c2c1C(=O)c1ccccc1C2=O,11.2

row,SMILES,displacement [%]
1,COC(=O)c1sccc1NC(=O)c1cc(-c2ccc(OC)cc2OC)nc2ccccc12,16.4
2,COc1ccc(Br)cc1/C=C/C(=O)Nc1ccc(-c2nc3ncccc3o2)cc1,-4.5
3,COc1c(Cl)cc(C(=O)Nc2cc(-c3nc4cc(Cl)ccc4o3)ccc2C)cc1Cl,7.7
4,O=[N+]([O-])c1cccc(S(=O)(=O)N2CCc3ccccc3C2)c1,0
5,COc1ccc(OC)c(/C=C2/SC(NC(C)=O)=NC2=O)c1,156
6,N/C(=N\OC(=O)c1ccc(Br)cc1)c1ccc(Cl)cc1,2.2
7,CCn1nnnc1-c1ccc(OC)c(S(=O)(=O)Nc2ccc(Br)cc2)c1,58.3
8,Cc1cc2[nH]c(=O)cc(-c3ccccc3)n2n1,-5.3
9,Cc1cc(/C=C2\C(=O)NC(=O)N(c3ccc4c(c3)OCO4)C2=O)c(C)n1-c1ccc(F)cc1,8
10,CCCCS(=O)CC(O)COC(C)C (stereo unspecified),-1.5
11,Cc1nc2cc(N=Cc3ccccc3O)ccc2n1C,12.7
12,COC(=O)c1cc(C(=O)Nc2ncccc2C)cc([N+](=O)[O-])c1,55.2
13,COc1ccc2nc(Nc3nc(C)cc(-c4ccccc4)n3)nc(C)c2c1,-14.2
14,CCN1C(=O)/C(=C\c2ccc(OCc3cccc4ccccc34)cc2)SC1=S,106
15,Fc1cccc(-c2nnc3ccc(C(F)(F)F)cn23)c1,-17
16,N#CC(C#N)=Cc1ccc(-c2ccc(Cl)c(C(=O)O)c2)o1,0.6
17,CCOC(=O)C1=C(O)/C(=C/c2ccc([N+](=O)[O-])cc2)SC1=Nc1ccc(C)cc1,-3.1
18,CCCCCC(=O)N1c2ccccc2NC2=C(C(=O)CC(c3ccc(OC)cc3)C2)C1c1ccco1 (stereo unspecified),-3.9
19,O=C(NCc1ccncc1)c1ccc(Cl)cc1,-3.5
20,CCCc1c(C)nc2c(Cl)cccc2c1SCC(=O)O,-1.7
21,CCOP(=O)(OCC)C(OC(N)=O)c1ccc([N+](=O)[O-])cc1 (stereo unspecified),-9.1
22,Cc1cc(/C=C2/SC(=S)NC2=O)c(C)n1-c1ccc(F)cc1,-6.4

row,SMILES,displacement [%]
1,Cc1ccc(-c2nc(N/N=C/c3cccc(F)c3)c3ccccc3n2)cc1,5
2,O=C(Oc1ccc(Cl)cc1)c1cccc(S(=O)(=O)N2CCOCC2)c1,-8.4
3,CCN(CC)c1ccc(/C=C(\C#N)c2nn(CCO)c(N)c2C#N)cc1,68.2
4,O=C(c1ccc(Br)cc1)N1CCN(c2nc3ccc([N+](=O)[O-])cc3s2)CC1,3.2
5,Cc1ccc(C(=O)O)cc1N1C(=O)c2ccc(C(=O)O)cc2C1=O,6.5
6,CN1C(=O)NC(=O)/C(=C/c2ccc(-c3ccc([N+](=O)[O-])cc3Cl)o2)C1=O,93.6
7,O=C(CC1S/C(=N\N=C\c2ccco2)NC1=O)Nc1ccc(C(=O)O)cc1 (stereo unspecified),-0.3
8,COc1ccccc1NC(=O)C1=C(C)NC(=S)NC1c1ccccc1OC (stereo unspecified),6
9,Cc1cc(/C=C2\NC(=O)NC2=O)c(C)n1-c1ccc(N(C)C)cc1,3.4
10,Cc1sc2nc(SCC(=O)NCCO)n(-c3ccccc3)c(=O)c2c1C,1.9
11,Cc1c(NC(=O)CCCN2C(=O)/C(=C/c3ccccc3)SC2=S)c(=O)n(-c2ccccc2)n1C,1.5
12,CC(=O)NC1=NC(=O)/C(=C\c2ccc(-c3ccccc3C(=O)O)o2)S1,14.5
13,CC(=O)NC1=NC(=O)/C(=C\c2ccc(C(C)(C)C)cc2)S1,11.4
14,CC(=O)c1cc(F)c(N2CCN(C(=O)c3cccs3)CC2)cc1C,80
15,Cn1c(/C=C/c2cn(Cc3ccccc3)c3ccccc23)nc2ccccc2c1=O,17.3
16,COc1ccc(N(CC(=O)Nc2cccc(C)c2)S(=O)(=O)c2ccc(C)cc2)c(OC)c1,3.6
17,CCC(=O)Nc1nc(C)c(-c2csc(Nc3cccc(C(=O)O)c3)n2)s1,34.5
18,COc1ccc(NC(=O)CN(c2ccc(Cl)cc2)S(C)(=O)=O)c(OC)c1,10.7
19,COc1cc(OC)c(OC)cc1CNc1cccc(C)c1,4.3
20,Cc1ccc(/C=C/C(=O)c2c3c(c(C)[nH]c2=O)CCCC3)cc1,49.3
21,COc1ccc(OC)c(/C=C2/SC(=S)N(c3ccccc3OC)C2=O)c1,-0.9
22,CC1=C(C(=O)OCCc2ccccc2)C(c2ccccc2Cl)CC(=O)N1 (stereo unspecified),-7.2

row,SMILES,displacement [%]
1,CNc1ccc2[nH]nc3c2c1C(=O)c1ccccc1-3,173
2,O=C(O)CCCCCN1C(=O)C(O)=C(C(=O)/C=C/c2ccccc2)C1c1ccc([N+](=O)[O-])cc1 (stereo unspecified),-4.6
3,O=C(Nc1ccc(NC(=O)c2cccc(Br)c2)cc1)c1ccccc1,0
4,CC1(C)Nc2ccccc2N(CCC(=O)N2CCOCC2)C1=O,9
5,COc1ccc(Br)cc1/C=C/C(=O)Nc1cccc(-c2nc3ncccc3o2)c1C,95.3
6,Cc1cccn2c(=O)c(/C=C3\SC(=S)N(C(C)c4ccccc4)C3=O)c(NCCCn3ccnc3)nc12 (stereo unspecified),8.8
7,CCOC(=O)C1=C(C)N=c2s/c(=C\c3ccc(NC(C)=O)cc3)c(=O)n2C1c1ccc(OC)c(OC)c1 (stereo unspecified),88.9
8,COc1ccc(N2C(=O)/C(=C\c3ccc(OC)cc3OC)N=C2c2ccccc2)cc1,192
9,COc1ccc(-c2csc(/C(C#N)=C\c3sccc3C)n2)cc1,1.8
10,CCOC(=O)C1=C(C)N=c2s/c(=C\c3ccco3)c(=O)n2C1c1ccccc1 (stereo unspecified),16.5
11,COc1ccc(N(CC(=O)Nc2cccc(Br)c2)S(=O)(=O)c2ccc(C)cc2)c(OC)c1,-1.5
12,CN(C)/C=C1/C=C(c2ccccc2)OC1=O,-11.5
13,Cc1ccc(-c2nc3ccccc3o2)cc1NC(=O)c1cccc(Cl)c1,17
14,Cc1ccsc1/C=C(\C#N)c1nc(-c2cc3cc(Br)ccc3oc2=O)cs1,-10.8
15,COc1ccc(OC)c(NS(=O)(=O)c2cccc([N+](=O)[O-])c2)c1,2.1
16,CC1=Nc2ccccc2/C1=C\c1c(O)n(-c2ccccc2)c(=O)[nH]c1=O,-3.1
17,COc1cc(/C=C2\N=C(c3cccc(Br)c3)OC2=O)cc(OC)c1OC,72.6
18,CN1CCN(C(=O)C(=O)Nc2cccc3ccccc23)CC1,-2.6
